# Measured values from PubChem BioAssay AID588773 (The Scripps Research Institute Molecular Screening Center, 2011).
# A number with no mark means an inactive call.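 Rule for the calls: active = inhibition of plasma PAF acetylhydrolase at a set limit or more at 0.1 µM, with tenfold selectivity over all off-targets; inactive = inhibition below the limit or weaker selectivity.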
# Experiment: pPAFAH inhibition and serine hydrolase selectivity, late-stage follow-up, selectivity assay for pPAFAH inhibitor project, biochemical, gel-based, FP-Rh fluorescence, mouse, HTS hit compounds (AID 588773)
# Conditions: gel-based competitive ABPP, proteome, MW 30 kDa protein, at 10 µM, hits give high values
row,SMILES,inhibition [%]
1,O=C(Oc1ccc([N+](=O)[O-])cc1)N1CCC(N2CCCCC2)CC1,27
2,CN(C)C(=O)Oc1noc2cc(Cl)ccc12,14
